Results filed as inconclusive are left out. Unmarked numbers belong to inactive results. Calls of active or inactive are those of the source. The call rests on the fitted dose curve; in most records, active means well fitted curve in the direction sought with a large enough effect; inconclusive means small, poorly fitted or top-dose-only effect, or another doubt; inactive means no such curve, though single readings can be large; an effect the other way counts as inactive or inconclusive.

Test [1] is described as follows: qHTS of pediatric cancer cell lines to identify multiple opportunities for drug repurposing: Primary screen for BT-12 cells (AID 1347101). Further: nearly all actives have a fitted effect of over 25% in size. The method, boiled down:
(§1)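 Cells (500-1,000/well) rested 5 h, then received compounds for 48 h; metabolically active cells were measured by CellTiter-Glo luminescence. Final concentrations spanned up to 46 µM (MIPE, 11-point) or 0.59 nM-46 µM (NPC, 8-point) in primary screens, 11-point in follow-ups.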
Background: qHTS replaces the single test concentration by a dilution series.

Test [2] is described as follows: qHTS of pediatric cancer cell lines to identify multiple opportunities for drug repurposing: Primary screen for Rh18 cells (AID 1347102). Further: nearly all actives have a fitted effect of over 65% in size. Put shortly: (§2)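 Cells (500-1,000/well) in growth media were settled 5 h at 37 degrees C, then given compounds for 48 h. Viability was read as CellTiter-Glo luminescence. Primary runs used MIPE at 11 points (0.78 nM-46 µM) and NPC at 8 points (0.59 nM-46 µM); follow-ups used 11 points.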

Test [3] is described as follows: qHTS of pediatric cancer cell lines to identify multiple opportunities for drug repurposing: Primary screen for OHS-50 cells (AID 1347103). Further: nearly all actives have a fitted effect of over 40% in size. The method, boiled down: as §1
A short description of test [4]: qHTS of pediatric cancer cell lines to identify multiple opportunities for drug repurposing: Primary screen for RD cells (AID 1347104). Further: nearly all actives have a fitted effect of over 55% in size. The method, boiled down: (§3)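 Following a 5-hour attachment period, cells at 500-1,000/well received compounds and were cultured for 48 hours. CellTiter-Glo was added and luminescence read to estimate viable, metabolically active cells.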

Test [5] in a line: qHTS of pediatric cancer cell lines to identify multiple opportunities for drug repurposing: Primary screen for MG 63 (6-TG R) cells (AID 1347105). Further: nearly all actives have a fitted effect of over 50% in size. The method, boiled down: as §3
Test [6] can be described thus: qHTS of pediatric cancer cell lines to identify multiple opportunities for drug repurposing: Primary screen for Rh30 cells (AID 1347107). Further: nearly all actives have a fitted effect of over 75% in size. Put shortly: as §2
Test [7] can be described thus: qHTS of pediatric cancer cell lines to identify multiple opportunities for drug repurposing: Primary screen for Rh41 cells (AID 1347108). Further: nearly all actives have a fitted effect of over 70% in size.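 On activity change, negative = cytotoxic: luminescence drop marks cytotoxic hits.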 Put shortly: as §3
A short description of test [8]: qHTS of pediatric cancer cell lines to identify multiple opportunities for drug repurposing: Confirmatory screen for NB1643 cells (AID 1347109). Further: nearly all actives have a fitted effect of over 45% in size. Put shortly:
as §2

Test [9] is described as follows: qHTS of pediatric cancer cell lines to identify multiple opportunities for drug repurposing: Confirmatory screen for A673 cells (AID 1347110).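 Further: cells exposed to compound for 48 h before the viability read; nearly all actives have a fitted effect of over 65% in size.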 Put shortly: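 Viability was read as ATP luminescence (CellTiter-Glo) after 48 h of compound exposure at 37 C in A673 cells seeded at 500-1,000/well. Titrations reached 46 uM final, with 11 points in the confirmatory screen. Concentration-response curves were fitted directly.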

A short description of test [10]: qHTS of pediatric cancer cell lines to identify multiple opportunities for drug repurposing: Confirmatory screen for DAOY cells (AID 1347114). Further: nearly all actives have a fitted effect of over 65% in size. The method, boiled down:
(§4)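 Viability measured as metabolically active cells via CellTiter-Glo luminescence following 48 hours of compound exposure, 11-point dilutions in confirmatory testing. 500-1,000 cells/well plated 5 hours before dosing; controls were DMSO and 2.3 µM bortezomib.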

Test [11] can be described thus: qHTS of pediatric cancer cell lines to identify multiple opportunities for drug repurposing: Confirmatory screen for TC32 cells (AID 1347118).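 Further: cells exposed to compound for 48 h before the read; nearly all actives have a fitted effect of over 65% in size.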 The method, boiled down:
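Luminescent CellTiter-Glo read-out of metabolically active TC32 cells after 48 h compound exposure. Primary: MIPE 11-point, 0.78 nM–46 µM; NPC 8-point, 0.59 nM–46 µM. Confirmatory: 11-point dilutions.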

Test [12] can be described thus: qHTS of pediatric cancer cell lines to identify multiple opportunities for drug repurposing: Confirmatory screen for MG 63 (6-TG R) cells (AID 1347119). Further: nearly all actives have a fitted effect of over 55% in size. The method, boiled down: as §2
Test [13] can be described thus: qHTS of pediatric cancer cell lines to identify multiple opportunities for drug repurposing: Confirmatory screen for BT-12 cells (AID 1347112). Further: nearly all actives have a fitted effect of over 55% in size. The method, boiled down:
as §2

Test [14] in a line: qHTS of pediatric cancer cell lines to identify multiple opportunities for drug repurposing: Confirmatory screen for LAN-5 cells (AID 1347113). Further: nearly all actives have a fitted effect of over 65% in size. Put shortly:
as §2

A short description of test [15]: qHTS of pediatric cancer cell lines to identify multiple opportunities for drug repurposing: Confirmatory screen for NB-EBc1 cells (AID 1347115).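 Further: cells exposed to compound for 48 h before the viability read; nearly all actives have a fitted effect of over 45% in size.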 Put shortly: as §2
Test [16] is described as follows: qHTS of pediatric cancer cell lines to identify multiple opportunities for drug repurposing: Confirmatory screen for SJ-GBM2 cells (AID 1347116). Further: nearly all actives have a fitted effect of over 60% in size. Put shortly:
as §4

The nature of test [17]: qHTS of pediatric cancer cell lines to identify multiple opportunities for drug repurposing: Confirmatory screen for BT-37 cells (AID 1347117). Further: nearly all actives have a fitted effect of over 55% in size. The settings on record: BT-37 pediatric cancer cells, viability; activity change, negative = cytotoxic: at 45.9 µM (top of the series). Put shortly:
as §2

A short description of test [18]: qHTS of pediatric cancer cell lines to identify multiple opportunities for drug repurposing: Confirmatory screen for control Hh wild type fibroblast cells (AID 1347121). Further: nearly all actives have a fitted effect of over 70% in size. The method, boiled down:
as §2

The nature of test [19]: qHTS of pediatric cancer cell lines to identify multiple opportunities for drug repurposing: Confirmatory screen for SK-N-MC cells (AID 1347111).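 Further: cells exposed to compound for 48 h before the readout; nearly all actives have a fitted effect of over 70% in size.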 Put shortly: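 Metabolically active cells were quantified by ATP-dependent luminescence (CellTiter-Glo, 15 min at room temperature) following 48 h treatment. Cells had been plated at 500-1,000 per well and settled for 5 h beforehand.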

Test [20] can be described thus: qHTS of pediatric cancer cell lines to identify multiple opportunities for drug repurposing: Primary screen for control Hh wild type fibroblast cells (AID 1347106). Further: nearly all actives have a fitted effect of over 55% in size.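 On activity change, negative = cytotoxic: a drop in luminescence marks cytotoxicity and a rise apparent proliferation.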 Put shortly:
as §2
Potency means the concentration at half of the fitted maximal effect.

As to `O=C1NC(=O)C(=Cc2ccc3nccc(-c4ccncc4)c3c2)S1`, the Potency in test [1] is 0.385 µM (active); in test [2], 0.469 µM (active); in test [3] it was 0.0385 µM (active); in test [4], 0.372 µM (active); in test [5], 0.0743 µM (active); in [6], 1.48 µM (active). Also, the Potency in test [7] is 0.59 µM (active); in [8] it was 6.57 µM (active); in test [9] it was 4.65 µM (active); in test [10], 8.27 µM (active); in [12], 1.04 µM (active). In addition, the Potency entry in test [11] is “inactive”.

For the compound `C[C@H](NCc1ccc2c(c1)nc(NC(=O)c1ccc(-c3cn[nH]c3)s1)n2CCc1ccccc1)C(C)(C)C`, the Potency in test [1] is 2.43 µM (active); in test [2], 2.96 µM (active); in [3], 1.09 µM (active); in [4], 3.72 µM (active); in test [5] it was 2.96 µM (active); in test [6] it was 14.8 µM (active). For the same compound, the Potency in test [7] was 2.35 µM (active); in [8], 1.04 µM (active); in [9], 0.928 µM (active); in test [13] it was 2.93 µM (active); in test [14], 1.65 µM (active); in test [10], 2.93 µM (active). In addition, the Potency in test [15] was 1.31 µM (active); in [16], 0.928 µM (active); in test [17], 0.928 µM (active); in [11], 0.928 µM (active); in test [12], 2.33 µM (active); in test [18], 10.4 µM (active).

For `FC(F)c1nc2ccccc2n1-c1nc(N2CCOCC2)nc(N2CCOCC2)n1`, the Potency was 1.22 µM (active) in [1]; 0.935 µM (active) in test [2]; 0.0769 µM (active) in test [3]; 0.418 µM (active) in test [4]; 0.187 µM (active) in test [5]; 1.48 µM (active) in test [7]. Moreover, the Potency was 1.47 µM (active) in [8]; 0.737 µM (active) in [19]; 1.04 µM (active) in [13]; 1.47 µM (active) in [14]; 1.47 µM (active) in test [17]; 0.928 µM (active) in test [11]. The Potency in [12] was 0.928 µM (active). The Potency result in test [16] is “inactive”.

On to `C[C@@H]1CC[C@@]2(OC1)OC1CC3C4CC=C5CC(O)CCC5(C)C4CCC3(C)C1[C@@H]2C` (stereo partly drawn), for which the Potency entry in test [1], in [2], in [3], in [4], in test [20] and in test [6] was “inactive” each time. Besides, the Potency entry in [7] is “inactive”.

For `Nc1ccn(C2CO[C@H](CO)O2)c(=O)n1` (stereo partly drawn), the Potency result in test [1], in test [2], in test [3], in [4], in [20] and in test [6] was “inactive” each time. Further, the Potency entry in test [7] is “inactive”.

In the case of `O=C(O)CCCCCC(=O)NN=C1CCCC1`, the Potency result in [1], in test [2], in test [3], in test [4], in test [20] and in [6] was “inactive” throughout. In test [7], the Potency result was “inactive”.

On to `O=C(Nc1cccc(Nc2ncc(Br)c(NCCc3cnc[nH]3)n2)c1)N1CCCC1`, for which the Potency in test [1] is 19.3 µM (active); in test [2], 9.35 µM (active); in test [3], 17.2 µM (active); in test [4] it was 16.6 µM (active); in test [5], 14.8 µM (active); in test [7] it was 9.35 µM (active).

In the case of `O=C1c2c(O)cccc2[C@@H]([C@@H]2O[C@H](CO)[C@@H](O)[C@H](O)[C@H]2O)c2cc(CO)cc(O)c21`, the Potency entry in test [1], in test [2], in [3], in test [4], in test [5] and in [6] was “inactive” each time. For the same compound, the Potency result in test [7], in test [8], in test [14], in test [10] and in [18] was “inactive” in each case.

Take `COc1cc2c(Nc3ccc(Cl)c(Cl)c3F)ncnc2cc1OCC1C[C@@H]2CN(C)C[C@H]2C1`: the Potency in [1] was 24.3 µM (active); in [2], 18.7 µM (active); in test [3], 4.85 µM (active); in test [4], 16.6 µM (active); in [5], 14.8 µM (active); in test [7] it was 9.35 µM (active).

As to `N[C@H]1CN(c2c(F)cc3c(=O)c(C(=O)O)cn(C4C[C@@H]4F)c3c2Cl)CC12CC2` (stereo partly drawn), the Potency result in [1], in test [2], in test [3], in [4], in test [20] and in [6] was “inactive” each time.

As for `CC(=O)OCC(=O)[C@@]1(O)CC[C@H]2[C@@H]3CCC4=CC(=O)CC[C@]4(C)[C@@H]3C(=O)C[C@@]21C`, the Potency result in [1], in test [2], in test [3], in test [4], in [20] and in [6] was “inactive” in each case. Further, the Potency result in [7] is “inactive”.

In the case of `CON=C(C(=O)N[C@@H]1C(=O)N2C(C(=O)O)=C(Cn3ccc(=N)n3CCO)CS[C@H]12)c1csc(N)n1`, the Potency result in test [1], in [2], in [3], in test [4], in test [20] and in test [6] was “inactive” in each case. Further, the Potency entry in [7] is “inactive”.

As for `COc1cc(C)c(Sc2cnc(NC(=O)c3ccc(CNC(C)C(C)(C)C)cc3)s2)cc1C(=O)N1CCN(C(C)=O)CC1` (stereo not drawn), the Potency in test [1] is 19.3 µM (active); in [2] it was 14.8 µM (active); in [3], 4.85 µM (active); in test [4] it was 14.8 µM (active); in [5], 14.8 µM (active); in test [7] it was 7.43 µM (active).

On to `COc1ccc(CCC(=O)c2c(O)cc(O[C@@H]3O[C@H](CO)[C@@H](O)[C@H](O)[C@@H]3O[C@@H]3O[C@@H](C)[C@H](O)[C@@H](O)[C@@H]3O)cc2O)cc1O`, for which the Potency entry in [1], in [2] and in test [3] was “inactive” throughout. Further, the Potency was 13.2 µM (active) in test [4] and 3.72 µM (active) in test [20].

As to `COc1cccc2c1C(=O)c1c(O)c3c(c(O)c1C2=O)C[C@@](O)(C(=O)CO)C[C@@H]3O[C@H]1C[C@H](N)[C@@H](O)[C@H](C)O1`, the Potency is 0.685 µM (active) in [1]; 0.469 µM (active) in test [2]; 0.611 µM (active) in test [3]; 0.935 µM (active) in test [4]; 1.48 µM (active) in test [5]; 0.662 µM (active) in [7]. Also, the Potency in test [8] is 0.165 µM (active); in [13] it was 0.585 µM (active); in [14], 0.165 µM (active); in test [10], 1.47 µM (active); in [16], 0.737 µM (active); in test [17], 0.117 µM (active). Also, the Potency in [11] was 0.131 µM (active). The Potency entry in test [6] is “inactive”.

(Values after PubChem BioAssay (NCATS).)
